Outcome data for 37 compounds are collected here from PubChem BioAssay (Tox21).

Calls of active or inactive are those of the source. Calls come from the whole dose curve; as a rule, active = well fitted curve in the direction sought with a large enough effect in the repeat runs; inconclusive = weak or mixed curves; inactive = flat fitted curve, though single readings scatter.

The first assay is described as follows: qHTS assay to test for compound auto fluorescence at 535 nm (green) in HEK293 cells (AID 720680). Conditions: green autofluorescence 485/535 nm; series mostly up to 91.3 µM.
For `C[Si]1(C)O[Si](C)(C)O[Si](C)(C)O[Si](C)(C)O1`, the compound was called inactive.

Turning to `CCCCCCCCCCCC(=O)OC`, the outcome was inactive.

In the case of `CCc1ccccc1CC`, the result was inactive.

With `OCc1ccccc1`, the compound was called inactive.

As to `C=CCc1ccc(OC)c(OC)c1`, the compound was called inactive.

For `C=Cc1ccc(C)cc1`, the compound was called inactive.

For `O=C(O)c1ccc(C(=O)O)c(C(=O)O)c1`, the result was inactive.

For `CC(=O)OCc1ccco1`, the call was inactive.

For the compound `CN(C)c1ccc(O)c2c1C[C@H]1C[C@H]3[C@H](N(C)C)C(=O)C(C(N)=O)=C(O)[C@@]3(O)C(=O)C1=C2O`, the outcome was inactive.

Turning to `CCO[Si](CCCN)(OCC)OCC`, the call was inactive.

On to `CN(C)CCOC(=O)COc1ccc(Cl)cc1`, for which the call was inactive.

With `CC(CCl)OP(=O)(OC(C)CCl)OC(C)CCl` (centres undefined), the compound was classed as inactive.

For the compound `O=c1[nH]cnc2[nH]ncc12`, the outcome was inactive.

As for `COc1ccc(CCC(C)=O)cc1`, the call was inactive.

`COC(=O)CCCC(=O)OC`: the compound was classed as inactive.

As to `COc1ccc([N+](=O)[O-])cc1N`, the compound was classed as inactive.

With `CCCOC(=O)c1ccccc1`, the result was inactive.

`O=C(O)c1ccc(S(=O)(=O)N(Cl)Cl)cc1`: the compound was classed as inactive.

For the compound `Brc1ccc(Br)c(Br)c1`, the compound was called inactive.

`NCCCCCCN`: the compound was called inactive.

Take `CC1(C)NC(=O)NC1=O`: the result was inactive.

For `CCNC(=S)NCC`, the result was inactive.

Take `CCCCCCCCCCO`: the call was inactive.

For the compound `CCOC(=O)c1ccc(N)cc1`, the outcome was inactive.

On to `Cc1ccc(C(C)C)c(O)c1`, for which the compound was called inactive.

For the compound `CC(C)(Oc1ccc(CCNC(=O)c2ccc(Cl)cc2)cc1)C(=O)O`, the compound was called inactive.

Regarding `O=C(O)c1cc2ccccc2cc1O`, the compound was classed as inactive.

On to `C=C(C)[C@H]1CC=C(C)C(=O)C1`, for which the compound was called inactive.

As for `CC(=O)CC(C)(C)O`, the compound was called inactive.

As to `CN(C)c1ccc(Cc2ccc(N(C)C)cc2)cc1`, the outcome was inactive.

With `Cc1ccc2ncccc2c1`, the result was inactive.

Consider `CSc1ccc(Cl)cc1`, for which the compound was called inactive.

As to `COc1ccc(OC)cc1`, the outcome was inactive.

With `O=S(=O)(O)c1ccccc1`, the compound was classed as inactive.

Regarding `CC(C)c1cccc(C(C)C)c1`, the compound was called inactive.

In the case of `COc1ccccc1OCC(O)CO` (centres undefined), the compound was classed as inactive.

`C=CC(C)CCCC(C)(C)O` (centres undefined): the compound was classed as inactive.

The nature of another assay: qHTS assay to test for compound auto fluorescence at 460 nm (blue) in HEK293 cell free culture (AID 720681). Conditions: cell-free medium, autofluorescence 405/460 nm (blue); series mostly up to 91.3 µM. Put shortly:
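Test compounds were pinned into cell-free culture medium (DMEM with 10% FBS) and fluorescence was read directly at Ex/Em 405/460 nm. Signals were expressed as fluorescence equivalents of triamterene, with DMSO vehicle as control.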
On to `C[Si]1(C)O[Si](C)(C)O[Si](C)(C)O[Si](C)(C)O1`, for which the compound was classed as inactive.

For `CCCCCCCCCCCC(=O)OC`, the compound was called inactive.

On to `CCc1ccccc1CC`, for which the compound was classed as inactive.

With `OCc1ccccc1`, the compound was called inactive.

With `C=CCc1ccc(OC)c(OC)c1`, the call was inactive.

On to `C=Cc1ccc(C)cc1`, for which the result was inactive.

On to `O=C(O)c1ccc(C(=O)O)c(C(=O)O)c1`, for which the result was inactive.

For `CC(=O)OCc1ccco1`, the compound was called inactive.

For the compound `CN(C)c1ccc(O)c2c1C[C@H]1C[C@H]3[C@H](N(C)C)C(=O)C(C(N)=O)=C(O)[C@@]3(O)C(=O)C1=C2O`, the call was inactive.

In the case of `CCO[Si](CCCN)(OCC)OCC`, the call was inactive.

For the compound `CN(C)CCOC(=O)COc1ccc(Cl)cc1`, the compound was called inactive.

As for `CC(CCl)OP(=O)(OC(C)CCl)OC(C)CCl` (centres undefined), the compound was classed as inactive.

On to `O=c1[nH]cnc2[nH]ncc12`, for which the call was inactive.

In the case of `COc1ccc(CCC(C)=O)cc1`, the result was inactive.

Regarding `COC(=O)CCCC(=O)OC`, the call was inactive.

In the case of `COc1ccc([N+](=O)[O-])cc1N`, the result was inactive.

As to `CCCOC(=O)c1ccccc1`, the outcome was inactive.

As to `O=C(O)c1ccc(S(=O)(=O)N(Cl)Cl)cc1`, the call was inactive.

Consider `Brc1ccc(Br)c(Br)c1`, for which the compound was classed as inactive.

Turning to `NCCCCCCN`, the outcome was inactive.

Regarding `CC1(C)NC(=O)NC1=O`, the result was inactive.

For `CCNC(=S)NCC`, the outcome was inactive.

In the case of `CCCCCCCCCCO`, the result was inactive.

On to `CCOC(=O)c1ccc(N)cc1`, for which the result was inactive.

On to `Cc1ccc(C(C)C)c(O)c1`, for which the result was inactive.

Regarding `CC(C)(Oc1ccc(CCNC(=O)c2ccc(Cl)cc2)cc1)C(=O)O`, the result was inactive.

For `O=C(O)c1cc2ccccc2cc1O`, the compound was called inactive.

Take `C=C(C)[C@H]1CC=C(C)C(=O)C1`: the compound was classed as inactive.

On to `CC(=O)CC(C)(C)O`, for which the call was inactive.

Regarding `CN(C)c1ccc(Cc2ccc(N(C)C)cc2)cc1`, the call was inactive.

On to `Cc1ccc2ncccc2c1`, for which the compound was called inactive.

As to `CSc1ccc(Cl)cc1`, the compound was called inactive.

Turning to `COc1ccc(OC)cc1`, the result was inactive.

On to `O=S(=O)(O)c1ccccc1`, for which the compound was classed as inactive.

On to `CC(C)c1cccc(C(C)C)c1`, for which the call was inactive.

Turning to `COc1ccccc1OCC(O)CO` (centres undefined), the compound was classed as inactive.

Consider `C=CC(C)CCCC(C)(C)O` (centres undefined), for which the outcome was inactive.

A further assay can be described thus: qHTS assay to test for compound auto fluorescence at 535 nm (green) in HEK293 cell free culture (AID 720682). Conditions: cell-free medium, green autofluorescence 485/535 nm; series mostly up to 91.3 µM. An outline of the steps:
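DMEM + 10% FBS, cell-free; cpd or DMSO pinned in; Ex485/Em535 read; output as fluorescein-equivalent signal.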
Consider `C[Si]1(C)O[Si](C)(C)O[Si](C)(C)O[Si](C)(C)O1`, for which the call was inactive.

With `CCCCCCCCCCCC(=O)OC`, the outcome was inactive.

As to `CCc1ccccc1CC`, the outcome was inactive.

With `OCc1ccccc1`, the result was inactive.

For the compound `C=CCc1ccc(OC)c(OC)c1`, the outcome was inactive.

For the compound `C=Cc1ccc(C)cc1`, the compound was classed as inactive.

As for `O=C(O)c1ccc(C(=O)O)c(C(=O)O)c1`, the compound was called inactive.

Consider `CC(=O)OCc1ccco1`, for which the outcome was inactive.

With `CN(C)c1ccc(O)c2c1C[C@H]1C[C@H]3[C@H](N(C)C)C(=O)C(C(N)=O)=C(O)[C@@]3(O)C(=O)C1=C2O`, the compound was classed as inactive.

For the compound `CCO[Si](CCCN)(OCC)OCC`, the result was inactive.

For the compound `CN(C)CCOC(=O)COc1ccc(Cl)cc1`, the call was inactive.

`CC(CCl)OP(=O)(OC(C)CCl)OC(C)CCl` (centres undefined): the compound was called inactive.

`O=c1[nH]cnc2[nH]ncc12`: the outcome was inactive.

Regarding `COC(=O)CCCC(=O)OC`, the compound was called inactive.

Take `COc1ccc([N+](=O)[O-])cc1N`: the compound was classed as inactive.

Take `CCCOC(=O)c1ccccc1`: the compound was classed as inactive.

With `O=C(O)c1ccc(S(=O)(=O)N(Cl)Cl)cc1`, the result was inactive.

In the case of `Brc1ccc(Br)c(Br)c1`, the outcome was inactive.

As to `NCCCCCCN`, the compound was classed as inactive.

In the case of `CC1(C)NC(=O)NC1=O`, the compound was classed as inactive.

`CCCCCCCCCCO`: the compound was classed as inactive.

`CCOC(=O)c1ccc(N)cc1`: the result was inactive.

With `Cc1ccc(C(C)C)c(O)c1`, the call was inactive.

On to `CC(C)(Oc1ccc(CCNC(=O)c2ccc(Cl)cc2)cc1)C(=O)O`, for which the compound was classed as inactive.

In the case of `O=C(O)c1cc2ccccc2cc1O`, the compound was classed as inactive.

As for `C=C(C)[C@H]1CC=C(C)C(=O)C1`, the compound was called inactive.

Consider `CC(=O)CC(C)(C)O`, for which the result was inactive.

Take `CN(C)c1ccc(Cc2ccc(N(C)C)cc2)cc1`: the outcome was inactive.

As to `Cc1ccc2ncccc2c1`, the result was inactive.

For `CSc1ccc(Cl)cc1`, the call was inactive.

Regarding `COc1ccc(OC)cc1`, the call was inactive.

For the compound `O=S(=O)(O)c1ccccc1`, the compound was called inactive.

As for `CC(C)c1cccc(C(C)C)c1`, the call was inactive.

For `COc1ccccc1OCC(O)CO` (centres undefined), the result was inactive.

For `C=CC(C)CCCC(C)(C)O` (centres undefined), the result was inactive.
